# Test results published in article PMC7826789 (International Journal of Molecular Sciences, 2021).
smiles,measurement,setting,value
CCn1c(-c2nonc2N)nc2cncc(C(=O)N3CC[C@H](N)C3)c21.Cl [SB-772077-B],Kinases covered,PIM1,PIM1
O=C1Nc2ccc(I)cc2C1=Cc1cc(Br)c(O)c(Br)c1 [GW305074X],Kinases covered,PIM2,PIM2
NCC1CNC(=O)c2cc3ccc(C(=O)Nc4cccnc4)cc3n2C1 (stereo not drawn) [BI00614644],Kinases covered,PIM3,PIM3
O=C(c1ccc(-c2cc(-c3c[nH]nc3-c3ccccn3)ccn2)cc1)N1CCCC1 [GW792479],Kinases covered,PIP4K2C,PIP4K2C
Nc1nccc(-c2c(-c3ccc(F)cc3)ncn2C2CCN(Cc3ccccc3)CC2)n1 [SB-219980],Kinases covered,PIP4K2C,PIP4K2C
CC(C)N1CC(=O)N(C)c2cnc(Nc3cccc(S(=O)(=O)CCN4CCOCC4)c3)nc21 [BI00009348],Kinases covered,PIP5K1C,PIP5K1C
same,Kinases covered,PIP5K2C,PIP5K2C
CCCc1cc(N2CCCN(C)CC2)nc2sc3c(N)ncnc3c12 [BI00604564],Kinases covered,PIP5K1C,PIP5K1C
Cc1cc(NC(=O)c2cccc(NC(=O)/C=C/CN(C)C)c2)ccc1Nc1nccc(-c2cccnc2)n1 [JNK-IN-7],Kinases covered,PIP5K2C,PIP5K2C
COc1cc2ncn(-c3cc(OCC4CCCO4)c(C(N)=O)s3)c2cc1OC (stereo not drawn) [GSK204607],Kinases covered,PLK1,PLK1
same,Kinases covered,PLK2,PLK2
same,Kinases covered,PLK3,PLK3
C[C@@H](Oc1cc(-n2cnc3ccc(CN4CCN(C)CC4)cc32)sc1C(N)=O)c1ccccc1C(F)(F)F [GSK461364],Kinases covered,PLK1,PLK1
COc1cc2ncn(-c3cc(OCc4ccncc4)c(C(N)=O)s3)c2cc1OC [GSK336313],Kinases covered,PLK2,PLK2
CCn1c(-c2nonc2N)nc2cncc(CNC3CCNCC3)c21 [SB-747651A],Kinases covered,PRK2,PRK2
